Reference: PubChem BioAssay AID504582 (Broad Institute, 2011)
Screen size: about 340,000 compounds; about 2,300 (0.68%) were called active. Only a selection was taken, and actives are over-represented in it overall. A number with no mark means an inactive call. Rule as the data show it: active = growth rescue above about 28% (passing the limit was not always enough); inconclusive = no clear call, values can overlap the other calls.

Test: rescue of yeast from PfHsp40 toxicity, primary screen, S. cerevisiae, ATP luminescence (AID 504582);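 also: yeast W303a lacking pdr1 and pdr3 grown in galactose medium; growth measured after three days at 30 °C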
Conditions: S. cerevisiae expressing PfHsp40, growth rescue, at 12.5 µM, active compounds read high
For `C#CCNc1nc(C(C)C)nc2c1nnn2Cc1ccccc1F`, the growth rescue was -0.851%. For `CCOC(=O)C1CCN(Cc2coc3ccc(Cl)cc3c2=O)CC1`, the growth rescue was -0.75%. `N#Cc1ccc(C(=O)OCC(=O)NC(=O)NC2CCCCC2)cc1` showed a growth rescue of 0.27%. `CCCC(NC(=O)c1ccco1)c1nc2ccccc2[nH]1` (stereo not given) showed a growth rescue of -0.136%. With `O=C1/C(=C/c2coc3ccc(O)cc3c2=O)SC(=S)N1c1ccccc1` the growth rescue was -0.334%. `COc1cccc(CNC(=O)CCC2CCCN(C(=O)c3cc(C)[nH]n3)C2)c1` (stereo not given) showed a growth rescue of 1.27%. With `O=C(O)C1=C[C@H](c2cccs2)C[C@H](OCCCCO)O1` the growth rescue was -1.21%. With `COC(=O)C1CCCCN1C(=O)c1ccc(OC2CCN(C(C)=O)CC2)c(OC)c1` (stereo not given) the growth rescue was 1.77%. For `CCCc1nc(SCC(=O)Nc2ccc(S(=O)(=O)N(C)C)cc2)c2ccccc2n1`, the growth rescue was 56.5% (active). In the case of `COc1ccc(C(=O)NC(=S)NC2CCCCC2)cc1`, the growth rescue is reported as 0.972%. In the case of `O=C1CC(=O)Nc2cc(S(=O)(=O)N3CCN(c4cccc(C(F)(F)F)c4)CC3)ccc2N1`, the growth rescue is reported as -1.27%. Molecule `C/C(Cn1nnc2ccccc21)=N\OC(=O)c1cc(F)c(F)cc1Cl` has a growth rescue of 0.415%. `CC(=O)c1c(C)[nH]c(C(=O)NCc2ccc(C)cc2)c1C` gave a growth rescue of -0.188%. `CCCCNc1nc2c(c(=O)n(C)c(=O)n2C)n1Cc1cccc(OC)c1` gave a growth rescue of 0.511%. For `Cc1ccc(-c2nn(C(C)(C)C)c3ncnc(N)c23)cc1`, the growth rescue was 263% (active). For `Cc1onc(-c2ccccc2)c1C(=O)NNC(=S)NC(=O)c1ccc(F)cc1`, the growth rescue was 45.5% (active). Molecule `CC(=O)NNc1cc(=O)c2c(=O)n(C)c(=O)n(C)c2[nH]1` has a growth rescue of -1.81%. With `COc1cnc(-c2ccccn2)nc1Oc1ccc(C(C)(C)C)cc1` the growth rescue was 162% (active). `O=C(Nc1ccc2sc3ccccc3c(=O)c2c1)c1ccccc1Cl` gave a growth rescue of -0.178%. For `CCCC1OC23CCCCC2C(C#N)(C#N)C1(C#N)C(=N)O3` (stereo not given), the growth rescue was -1.17%. `CCCCNC(=O)CSc1nccn1Cc1ccccc1` showed a growth rescue of 0.912%. Molecule `CCN(C(=O)CSc1nnnn1-c1ccc(OC)cc1)C1CCS(=O)(=O)C1` (stereo not given) has a growth rescue of -0.617%. Work on `S=c1c2[nH]cnc2ncn1CCSc1ncnc2nc[nH]c12` yielded a growth rescue of -2.56%. Work on `c1ccc(-c2nccc(-c3ccc(-n4cnc5ccccc54)cc3)n2)nc1` yielded a growth rescue of 3.45%. Work on `CCCCCCCCn1c2c(c(=N)c3c1CCC3)CCCC2` yielded a growth rescue of -1.32%. For `CN1c2ccc([N+](=O)[O-])cc2C(C)(C)C12C=Cc1cc(C(=O)O)ccc1O2` (stereo not given), the growth rescue was 200% (active). With `CCN(CC(=O)Nc1c(F)cccc1F)C(=O)CN1c2cccc3cccc(c23)S1(=O)=O` the growth rescue was 0.416%. For `O=S(=O)(O)c1nc2ccccc2n1Cc1ccc(Cl)cc1Cl`, the growth rescue was 46.4% (active). Work on `COC(=O)C(C(=O)Nc1cccc(C)n1)C1CCCCCC1` (stereo not given) yielded a growth rescue of -0.474%. Molecule `CC(C)(C)OC(=O)C[C@@H]1C/C=C\C[C@@H](CC(=O)N[C@H](CO)Cc2ccccc2)C(=O)NCCOC1=O` has a growth rescue of -0.196%. For `CCOC(=O)N1CCN(CC(=O)n2c(C)c(C)c3ccccc32)CC1`, the growth rescue was 1.25%. With `Oc1ccc(Br)cc1/C=N/Nc1ccccn1` the growth rescue was 246% (active). In the case of `CC(=O)OCc1cc(=O)n(C)c(=O)n1C`, the growth rescue is reported as -0.117%. `CC(C)(C)CC(C)(C)NCC(O)COCCOc1ccc(Br)cc1` (stereo not given) showed a growth rescue of 0.077%. In the case of `COc1ccc(S(=O)(=O)n2nc(C)c(S(=O)(=O)N3CCOCC3)c2C)cc1`, the growth rescue is reported as 0.381%.
